Screening results deposited in PubChem by National Center for Advancing Translational Sciences (NCATS).
The full list was thinned out, with hits kept by preference.
TCR activator = activates T cell receptor signaling; primary human leukocytes, anti-CD3, IL-2 HTRF, 48 h; Potency, µM (doses to about 9.22 µM), inactives show top-dose activation of IL-2 secretion, usual class: activators; 330,000 tested, under 10 active; AID 504894; note: % of control where 0% means no effect
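Compounds are tested in HTS on primary human leukocytes co-incubated with a-CD3 beads for 48 hr. IL-2 output is measured by time-resolved FRET.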
RXFP1 ag = agonists of human relaxin receptor RXFP1; Potency, µM (titrated, usually from 57.5 µM), for inactives: at the top dose activation, usual class: activators; HEK293T-RXFP1 cAMP TR-FRET, 30 min; response scale: percent of porcine relaxin response, buffer zero; Q9HBX9; 370,000 compounds, 0.3% hits; note: potency is the fitted concentration of half-maximal effect; % is set by controls: 0 for no effect and ±100 for the full control effect; nearly all actives have a fitted effect of over 60% in size
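HEK293 cells stably expressing RXFP1, treated 30 min at 37C with compounds plus PDE4 inhibitor Ro 20174; cAMP measured by HTRF TR-FRET. Normalized to buffer and 29 nM porcine relaxin; EC50 by Hill fit.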
PTHR1 ag = activates the human parathyroid hormone receptor PTHR1; Q03431; HEK293 GP2 PTHR1 cells, GloSensor cAMP luminescence, 1 h; Potency, µM (top dose mostly 115 µM), for the others: at the top dose activation, actives largely listed as activators; 410,000 compounds, 0.075% hits; AID 743266; note: potency is the fitted concentration of half-maximal effect; nearly all actives have a fitted effect of over 55% in size
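HEK-293-derived GP2 cells expressing PTHR1 and a GloSensor cAMP reporter, 3,000/well, plated overnight, given luciferin plus IBMX (each 0.5 mM as added) for 1 h at 37 °C, then compound for 1 h at 37 °C. Luminescence was read after 15 min at room temperature.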
NPSR antagonist = neuropeptide S receptor (human) antagonism, cAMP. Q6W5P4. CHO-NPSR cells, cAMP TR-FRET, antagonist mode. Potency, µM (series often up to 38.3 µM), without a hit: top-dose activity change, negative = inhibition, usual class: inhibitors. 220,000 compounds, 1% hits; note: potency is the fitted concentration of half-maximal effect; % is set by controls: 0 for no effect and ±100 for the full control effect; nearly all actives have a fitted effect of over 50% in size
Target sequence (Q6W5P4 whole entry, looked up): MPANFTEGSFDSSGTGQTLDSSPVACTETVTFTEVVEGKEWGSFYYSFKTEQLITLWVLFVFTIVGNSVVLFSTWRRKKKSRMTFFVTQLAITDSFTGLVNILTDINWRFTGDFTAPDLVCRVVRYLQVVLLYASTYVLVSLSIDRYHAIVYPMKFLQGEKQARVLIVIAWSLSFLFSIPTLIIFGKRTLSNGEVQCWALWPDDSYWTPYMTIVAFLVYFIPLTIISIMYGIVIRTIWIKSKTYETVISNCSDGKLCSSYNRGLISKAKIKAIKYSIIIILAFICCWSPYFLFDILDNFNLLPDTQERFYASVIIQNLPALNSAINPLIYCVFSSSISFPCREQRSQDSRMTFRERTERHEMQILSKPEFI
TSHR antagonist = antagonists of human thyroid stimulating hormone receptor | P16473 | TSHR-expressing cells, TSH-stimulated cAMP HTRF, 2 h; hits give low values | activity change, negative = inhibition, % at 11.5 µM | 330,000 compounds, 0.2% hits | AID 504810;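 active = activity change below a set negative limit, meaning inhibition stronger than a set level, cut at about -70% in these data; inconclusive = activity change between two set negative limits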; note: % is set by controls: 0 for no effect and ±100 for the full control effect
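Competitive HTRF cAMP read-out (cryptate anti-cAMP antibody, cAMP-d2; 30 min, room temperature) in freshly harvested TSHR cells. Compounds added before TSH at EC80 (4nM final), followed by 2 hours' incubation at 37 deg C.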
RXFP1 antagonist = blocks the human relaxin receptor RXFP1; Q9HBX9; HEK293-RXFP1, relaxin-stimulated cAMP HTRF, 30 min; hits give low values; activity change, negative = inhibition, % at 57.5 µM; 350,000 compounds, 0.59% hits;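 active = activity change of -60% or lower, but not beyond a set lower limit; inconclusive = change between -60% and -40%, or beyond the set limit; inactive = change above -40%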; note: % is set by controls: 0 for no effect and ±100 for the full control effect
Active calls of the source: *; i = inactive; ? = inconclusive; . = no result given; ! = not active in a repeat; [ ] = remark or other dose. Unless noted, calls come from the whole dose curve; as a rule, active = well fitted curve in the direction sought with a large enough effect; inconclusive = small, poorly fitted or top-dose-only effect, or another doubt; inactive = no such curve, though single readings can be large; an effect the other way counts as inactive or inconclusive.

SMILES	TCR activator	RXFP1 ag	PTHR1 ag	NPSR antagonist	TSHR antagonist	RXFP1 antagonist
Cc1ccc(N=Cc2cc3c(cc2O)OC(N)=C(C#N)C3c2ccccc2)cc1 (centres undefined)	-4.6%[46.1 µM]	-0.2%	-82.7%	?	-17.7	-68.8*
CCCCOC(=O)c1ccc(NC(=O)Cn2nnc3sc4c(c3c2=O)CCCC4)cc1	.	1.6%	-4.3%	.	.	-6.3
CCOC(=O)c1ccc(OCCN2C[C@H](O)[C@@H](O)[C@H](O)[C@H]2CO)cc1	.	.	.	.	.	-5.8
Cc1c(NC(=O)C(C)(C)Oc2ccc(Cl)cc2)cccc1-c1nc2ccccc2o1	.	-0.7%	-44.4%	.	.	-20.2
CCn1c(C)cc(/C=C2/SC(=S)NC2=O)c1C	-3.7%[46.1 µM]	-2.1%	i	-21.2%	-4.5	10.5
CNC(=O)c1cnn(-c2nc(N)c3ncn([C@@H]4O[C@H](CO)[C@@H](O)[C@H]4O)c3n2)c1	.	.	.	.	.	7.5
Cc1ccc(C(=O)C2=C(O)C(=O)N(CCCn3ccnc3)C2c2ccc(OC(C)C)cc2)o1 (centres undefined)	-8.4%	15.8µM*	-2.3%[57.5 µM]	?	26.0	20.3
Cc1ccc(CN2CCN(CC(=O)NCc3ccccc3)CC2)cc1	-2.1%	0.6%	-13.6%	.	2.6	-98.8*
CCn1c(=O)cc(C(=O)OC)sc1=Nc1ccc(F)c(F)c1	10.4%	-0.9%	-50.4%	-8.1%[46.1 µM]	18.2	-14.7
Cc1nc2c(C)cccc2cc1C(=O)N/N=C/c1ccc(O)cc1	0.9%[46.1 µM]	2.2%	-34.2%	-4.6%	5.0	15.9
C(=C\c1ccccc1)/CN1CCN(C(c2ccccc2)c2ccccc2)CC1	1.7%	0.9%	6.0%	12.6µM*!	-4.2	-40.0
COc1ccc(C(=O)Nc2cccc(NC(=O)c3cccs3)c2)cc1OC	5.1%	-0.9%	-13.3%	.	-129.6*	2.5
CC(=O)OCC(=O)C1(O)CCC2C3CCC4=CC(=O)C=CC4(C)C3(F)C(O)CC21C (centres undefined)	-6.4%	.	-19.7%	.	.	-9.9
CCN(CC)CCNc1ncnc2c1[nH]c1ccc(OC)cc12	.	-0.4%	.	?	26.7	.
CCOc1ccc(C(C(=O)NCC2CCCO2)N(C(=O)c2snc(C(N)=O)c2N)c2cccc(F)c2)cc1 (centres undefined)	1.4%	-0.1%	-16.8%	.	5.5	-90.5*
C[N+](C)(C)CC(O)CC(=O)[O-] (centres undefined)	.	.	.	.	.	9.3
O=C(O)c1ccc(COc2ccccc2C=C2C(=O)c3ccccc3C2=O)cc1	4.0%[46.1 µM]	-0.7%	-15.5%	1.4%	-10.8	-60.3*
Cc1cc(S(=O)(=O)Nc2ccc(C(=O)NCC3(N4CCCCC4)CCCCC3)cc2)ccc1F	-8.3%	0.2%	i	.	7.6	-76.8*
c1ccc(CN2CCN(c3nc(NCc4ccco4)c4ccccc4n3)CC2)cc1	-0.1%	-2.5%	-30.8%	10µM*	-17.9	-26.3
O=C(NCCc1ccccc1Cl)c1ccc(Cn2c(=O)c3cccn3c3cccnc32)cc1	.	22.4µM*	i	.	.	8.9
O=C(CS(=O)(=O)c1ccccc1)Nc1ccc(Cl)cn1	0.4%	0.9%	-12.1%	.	3.7	5.0
COc1ccc(-n2nnnc2SCC(=O)NC2CCCC2)cc1OC	11.5%	0.9%	i	.	-91.7*	0.4
Cc1ccc(N(Cc2cc3ccccc3[nH]c2=O)C(=O)c2cccc(Cl)c2)cc1	.	19.3%	-44.3%	.	.	-22.7
CCCNc1c(NS(=O)(=O)c2ccc(Br)cc2)c(=O)oc2ccccc12	-1.2%	-1.0%	-4.4%	.	-146.7*	-4.4
Cc1ccc(Nc2ncc(C(=O)N3CCN(c4ccc(F)cc4)CC3)c3ccccc23)cc1Cl	.	6.1%	-23.8%	.	.	.
SMILES	TCR activator	RXFP1 ag	PTHR1 ag	NPSR antagonist	TSHR antagonist	RXFP1 antagonist
CCOC(=O)CC(NC(=O)CCc1c(C)nc2c(-c3ccccc3)c(C)nn2c1C)c1ccc(OC(C)C)cc1 (centres undefined)	.	-0.6%	-64.2%	.	.	.
CCc1ccc(-c2nc(NC(=O)c3ccc(OCC(=O)Nc4ccc(F)cc4)c(OC)c3)sc2C)cc1	-4.2%[46.1 µM]	31.6µM*	-8.4%	6.31µM*	-3.6	9.5
CCOc1ccc(C(=O)N(Cc2ccc(C(C)C)cc2)Cc2ccco2)cc1	.	2.6%	-1.7%	.	.	-78.6*
Cc1c(C(=O)N2CCCC2)oc2c1-c1nn(CC(=O)NC(C)c3ccccc3)cc1CC2 (centres undefined)	.	5.1%	-19.2%	.	.	3.1
O=S(=O)(Nc1ccc(O)c(Sc2nc3ccccc3s2)c1)c1cc(Cl)ccc1Cl	.	0.8%	-8.1%	.	.	-32.4
Cc1cc(C(=O)COC(=O)c2ccc(O)cc2O)c(C)n1-c1ccc(OC(F)F)cc1	3.6%	0.4%	-34.1%	.	-33.7	?
c1ccc(COc2ccc(OCCCNC3CCCC3)cc2)cc1	-2.7%	1.1%	-15.0%	16.0%[46.1 µM]	-3.4	-86.1*
COc1ccc2nc(Nc3nc(C)c(C(C)=O)s3)sc2c1	5.6%	5.9%	-27.5%	?	-37.9	-70.0*
CC(=O)O[C@H](C)OC(=O)[C@@H](C)c1ccc(-c2ccccc2)c(F)c1	.	.	.	.	.	-21.6
CCOC(=O)/C(=N\Nc1ccccc1)S(=O)(=O)c1ccccc1	-5.1%	-1.5%	-31.3%	-7.4%[46.1 µM]	2.3	12.1
CSCCC(NS(=O)(=O)c1ccc2c(c1)c(=O)n(C)c(=O)n2C)C(=O)NC1CCN(Cc2ccccc2)CC1 (centres undefined)	-4.9%	17.8µM*	-9.9%	-39.7%	1.2	-9.5
O=C1C=C(c2ccccc2)C(=O)N1Nc1ccccc1	-0.8%	0.6%	-36.0%	12.6µM*	-14.1	-108.5*
COc1cccc(-c2oc3ccc(C)cc3c(=O)c2O)c1	.	27.3%	i	.	.	-15.5
CCn1c(CNc2cccc(C(F)(F)F)c2)n[nH]c1=S	-0.7%	-0.8%	-13.5%	4.7%	18.0	-110.3*
COC(=O)c1ccc(O)cc1	-3.2%	5.9%	i	.	-5.7	2.3
COc1ccc(N2C3=C(CC4=C2CC(C)(C)CC4=O)C(=O)CC(C)(C)C3)cc1	14.6%	0.0%	-75.6%[57.5 µM]	2µM*	14.5	24.2
O=C(NC1CCCCC1)c1sc(=S)n2c1[nH]c(=O)c1ccccc12	-8.3%	0.4%	-19.1%[57.5 µM]	-12.9%[46.1 µM]	-83.4*	-2.5
O=C(c1cccn1-c1nnc(N2CCCC2)s1)N1CCN(c2ccccc2)CC1	.	4.5%	i	.	.	1.5
CCCCCCCCCCCCCCC[C@H](O)[C@@H](N)CO	.	.	.	.	.	5.7
CCOc1ccc(CCNC(=O)c2cc(Nc3ccc(C)cc3C)nc3ccccc23)cc1OCC	.	4.5%	-58.0%	.	.	-6.6
